Laboratory results as given in PubChem BioAssay (NCATS).
Several values for one entry are separate records, joined by “and”; a condition that tells them apart may be missing. Equal entries are not always repeated. Records with an inconclusive call do not appear. Activity calls are given as the source filed them. Unless noted, the call rests on the fitted dose curve; in most records, active means well fitted curve in the direction sought with a large enough effect; inconclusive means small, poorly fitted or top-dose-only effect, or another doubt; inactive means no such curve, though single readings can be large; an effect the other way counts as inactive or inconclusive.

What was measured:
[1] = Cell Viability - Jurkat (AID 426;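 active means dose-dependent loss of cell ATP signal giving a full or clear fitted curve, ranked by lower potency value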; further: potency means the concentration at half of the fitted maximal effect); settings: qHTS
Summary of the method: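 Cells of the human T-cell leukemia line Jurkat (E6-1) are seeded at 5000 per well, treated with compound across a concentration range for 40 hours at 37 °C, then lysed with CellTiter-Glo; luminescence reports ATP.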

[2] = Cell Viability - Hek293 (AID 427;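 active means compounds whose dose-response curve shows a full or clear partial loss of cell viability, called from curve shape rather than a numeric limit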;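 further: potency means the concentration at half of the fitted maximal effect; cells exposed to compound for 40 hours at 37 °C before reading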); settings: qHTS
Summary of the method: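 HEK293 cells in complete medium were exposed to compound for 40 hr at 37 °C, then cellular ATP was read by CellTiter-Glo luminescence. Data were normalized to DMSO (basal) and 100 uM tamoxifen (100% inhibition), and AC50 came from Hill fits.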

[3] = molecular target: Mitogen-activated protein kinase 10 (Mus musculus) (UniProt Q61831); assay: JNK3 AlphaScreen Assay (AID 530; active means well fitted curve in either direction with a large enough effect, not every such curve was filed as active;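 further: kinase came from lysate of stimulated human HepG2 cells; signal reports phosphorylation of biotinylated GST-cJun 1-79 at Ser73 with 10 µM ATP; on the % scale 0 is the no-effect control and ±100 the full control effect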); settings: JNK3 lysate, c-Jun phosphorylation; series mostly up to 57.1 µM
Summary of the method: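 Phosphorylation of biotinylated GST-cJun(1-79) at Ser73 is measured by AlphaScreen proximity luminescence. Enzyme is JNK3 in HepG2 lysates activated with interleukin-1beta and tumor necrosis factor alpha; ATP is 10 uM final.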

[4] = Cellular Toxicity (caspase-3) NIH 3T3 (AID 666); settings: NIH 3T3 caspase-3 activation, apoptosis/toxicity, 0% DMSO, 100% is 100 µM tamoxifen; series mostly up to 92.2 µM;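 further: caspase signal read after 16 h compound exposure; 0% = DMSO basal and 100% = 100 µM tamoxifen stimulation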
Summary of the method: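 Cells were plated at 1000 per well and incubated 5 hr at 37°C, then compound was added for 16 hr. Caspase-Glo 3/7 reagent followed for 20 min at room temperature before luminescence was read.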

[5] = Cell Viability - LYMP2-001 (AID 921); settings: LYMP2-001 lymphoblastoid cell viability; series mostly up to 92.2 µM;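 further: cells exposed to compound for 24 h at 37 °C; 0% = DMSO only and full inhibition = tetraoctylammonium bromide control wells; nearly all actives have a fitted effect of over 70% in size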
Summary of the method: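 Human lymphoblastoid LYMP2-001 cells, 2500 per well, in complete medium, treated 24 h at 37 C. Viability from cellular ATP by CellTiter-Glo luminescence; AC50 from Hill-equation fits of qHTS concentration-response.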

[6] = MultiTox-Fluor Cytotoxicity Assay - LYMP1-002 - Dead Cells (AID 960); settings: LYMP1-002 lymphoblastoid cells, dead-cell protease fluorescence; series mostly up to 46.1 µM;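 further: 0% = DMSO and 100% = tetraoctylammonium bromide; nearly all actives have a fitted effect of over 60% in size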
Summary of the method: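 Cells were plated, rested 5 hr, then treated with compound dilution series for 16 hr at 37 C. After adding substrate reagent and 60 min at room temperature, dead-cell protease fluorescence gave concentration-response curves fitted by the Hill equation.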

[7] = Cell Viability - LYMP2-004 (AID 966); settings: LYMP2-004 lymphoblastoid cell viability, qHTS; series mostly up to 92.2 µM;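 further: cells exposed to compound for 24 h; plate controls were DMSO only for no effect and tetraoctylammonium bromide control for full effect; nearly all actives have a fitted effect of over 65% in size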
Summary of the method: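 qHTS cytotoxicity: human lymphoblastoid line, 24 hr compound treatment, 37 C, complete medium. Viability read as cellular ATP via luciferase luminescence; tetraoctylammonium bromide served as positive control.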

[8] = Cell Viability - LYMP2-009 (AID 968); settings: LYMP2-009 lymphoblastoid cell viability; series mostly up to 92.2 µM;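 further: cells exposed to compound for 24 h at 37 °C; 0% = DMSO alone and the full-kill end = tetraoctylammonium bromide at 92 µM; nearly all actives have a fitted effect of over 55% in size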
[9] = Cell Viability - LYMP2-012 (AID 982); settings: LYMP2-012 lymphoblastoid cell viability qHTS; series mostly up to 92.2 µM;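 further: cellular ATP by luciferase luminescence where a drop means cytotoxicity; cells exposed to compound for one day before reading; 0% = DMSO only and full loss = 92 µM tetraoctylammonium bromide; nearly all actives have a fitted effect of over 55% in size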
[10] = Cell Viability - LYMP2-024 (AID 988); settings: LYMP2-024 lymphoblastoid cell viability; series mostly up to 92.2 µM;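 further: cells exposed to compound for 24 hr at 37 °C; plate controls were DMSO only for no effect and 92 µM tetraoctylammonium bromide for full effect; nearly all actives have a fitted effect of over 60% in size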
Summary of the method: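 qHTS cytotoxicity, human lymphoblastoid line, complete medium; 24 h cpd treatment, 37 C; CellTiter-Glo ATP luminescence readout; tetraoctylammonium bromide positive control; AC50 via Hill fit.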

[11] = molecular target: Estrogen receptor (Homo sapiens) (UniProt P03372); assay: qHTS assay for small molecule antagonists of estrogen receptor alpha signaling (AID 588513; active means well fitted curve in the direction sought with a large enough effect in the signal ratio, with a control signal flat, not every such curve was filed as active; the % refers to the signal ratio; further: on the % scale 0 is the no-effect control and ±100 the full control effect); settings: ER-alpha-UAS-bla HEK293, beta-lactamase ratio, antagonist mode; series mostly up to 76.9 µM
Summary of the method: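 ER-alpha-UAS-bla GripTite HEK 293 cells in 2% charcoal/dextran-treated FBS medium; compounds titrated (1:2, duplicate), then stimulated with 0.5 nM 17-beta-estradiol for 18 h at 37C. CCF4 beta-lactamase fluorescence; Hill-fit IC50 and efficacy.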

[12] = molecular target: Glucocorticoid receptor (Homo sapiens) (UniProt P04150); assay: qHTS assay for small molecule agonists of glucocorticoid receptor signaling (AID 588532; active means well fitted curve in the direction sought with a large enough effect in the signal ratio, with a control signal flat; the % refers to the signal ratio;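 further: 100% = dexamethasone at 0.1 µM and 0% = DMSO only wells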); settings: HeLa MMTV-bla, beta-lactamase ratio, agonist, 18 h; stronger effect = higher value; percent of dexamethasone control, DMSO zero
Summary of the method: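 Stimulation of a glucocorticoid response element-driven beta-lactamase gene was measured in HeLa cells. Responses were scaled between DMSO basal and 0.1 uM dexamethasone, then fitted for half-maximal stimulation.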

[13] = molecular target: Glucocorticoid receptor (Homo sapiens) (UniProt P04150); assay: qHTS assay for small molecule antagonists of glucocorticoid receptor signaling (AID 588533; active means well fitted inhibition curve with a large enough effect in the signal ratio, with a control signal flat, not every such curve was filed as active; the % refers to the signal ratio;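 further: cells stimulated with 2 nM dexamethasone as agonist; on the % scale 0 is the no-effect control and ±100 the full control effect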); settings: HeLa MMTV-bla, GRE beta-lactamase ratio, antagonist mode, 18 h; series mostly up to 76.8 µM
Summary of the method: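 Antagonist-mode qHTS: compound titrations added to GRE-bla HeLa cells, then dexamethasone 2 nM final; 18 h, 37 C. CCF4 FRET fluorescence normalized to dexamethasone and DMSO; IC50 from Hill fit.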

[14] = molecular target: Peroxisome proliferator-activated receptor gamma (Homo sapiens) (UniProt P37231); assay: qHTS assay for small molecule agonists of peroxisome proliferator-activated receptor gamma signaling (AID 588536; active means well fitted curve in the direction sought with a large enough effect in the signal ratio, with a control signal flat, not every such curve was filed as active; the % refers to the signal ratio;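 further: 0% = DMSO basal wells and 100% = rosiglitazone at 2 µM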); settings: HEK293 PPARg-UAS-bla, beta-lactamase ratio, 16 h, percent of rosiglitazone response, DMSO as zero; series mostly up to 76.7 µM
Summary of the method: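 Cells were plated and held 6–6.5 h at 37 C, then compounds were added as a titration series. After a further 16 h, CCF4 dye was loaded for 2 h at room temperature and emission at 460/530 nm recorded.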

[15] = qHTS assay for small molecule agonists of retinoid X receptor alpha signaling (AID 588544); settings: HEK293T RXRa-UAS-bla, beta-lactamase reporter, 18 h; 530 nm emission
[16] = molecular target: Thyroid hormone receptor beta (Homo sapiens) (UniProt P10828); assay: qHTS assay for small molecule agonists of thyroid hormone receptor beta signaling (AID 588545; calls by dose curve;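 further: 0% = DMSO only and 100% = 10 nM T3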); settings: TR-UAS-bla GripTite HEK 293, beta-lactamase ratio, agonist mode, 18 h, percent of T3 response, DMSO as zero; series mostly up to 76.7 µM
Summary of the method: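 Efficacy and EC50 values derive from Hill fits of qHTS titration data, normalized to 10 nM T3 and DMSO-only wells. HEK 293 reporter cells were stimulated for 18 hrs at 37 C, with beta-lactamase activity measured by CCF4 fluorescence.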

[17] = qHTS assay for small molecule activators of the p53 signaling pathway (AID 651743; active means well fitted activation curve with a large enough effect in the signal ratio, not every such curve was filed as active; the % refers to the signal ratio; further: % of control where 0% means no effect); settings: HCT-116 p53RE-bla, beta-lactamase FRET ratio, 16 h; activation: stronger effect = higher value
Summary of the method: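 Agonist-mode quantitative HTS in HCT-116 cells carrying a p53-response-element beta-lactamase reporter; 16 h compound treatment at 37 C, then FRET substrate loading for 2 h at room temperature and fluorescence read.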

[18] = molecular target: Tumor necrosis factor (Homo sapiens) (UniProt P01375); assay: qHTS assay to identify small molecules that stimulate Tumor Necrosis Factor-alpha (TNF-alpha) secretion (AID 651757; active means well fitted curve in the direction sought with a large enough effect in the signal ratio; the % refers to the signal ratio; further: 0% is about no effect); settings: Human cells, HTRF 665/615 ratio; series mostly up to 92.2 µM
Summary of the method: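 Human monocytic THP-1 cells are plated, treated with compound and held at 37 C for 17 hrs. Labeled anti-TNF-alpha antibody mixture is then added; after 3 hr at room temperature, TR-FRET signal reports secreted TNF-alpha.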

[19] = molecular target: Nuclear receptor ROR-gamma (Homo sapiens) (UniProt P51449); assay: qHTS assay for small molecule antagonists of the retinoid-related orphan receptor gamma (ROR-gamma) signaling pathway (AID 651802); settings: ROR-gamma antagonist cell reporter assay; series mostly up to 92.2 µM;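 further: CHO cells with doxycycline-induced ROR-gamma expression; on the % scale 0 is the no-effect control and ±100 the full control effect; nearly all actives have a fitted effect of over 60% in size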
Summary of the method: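 Steps: cells dispensed; compound or DMSO transferred by pin tool; doxycycline added to induce the ROR response element-driven luciferase; plates held 16hr at 37C; ONE-Glo added and luminescence measured.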

[20] = qHTS assay for small molecule antagonists of the retinoid-related orphan receptor gamma (ROR-gamma) signaling pathway - cell viability counter screen (AID 720652; active means well fitted curve in the direction sought with a large enough effect in the repeat runs; an effect the other way counts as inactive or inconclusive;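 further: CHO reporter cells with doxycycline-induced ROR-gamma expression; compound exposure lasted 16 hr before ATP read; on the % scale 0 is the no-effect control and ±100 the full control effect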); settings: RORgamma reporter cell line viability counter screen; series mostly up to 92.2 µM
Summary of the method: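 Steps: seed CHO cells bearing TET-inducible ROR and ROR response element-luciferase; rest 5 hr at 37 C; add compound, then doxycycline; incubate 16 hr; add CellTiter-Glo and read luminescence as ATP-based viability.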

Sequence of Thyroid hormone receptor beta (Homo sapiens) (P10828 whole entry, looked up): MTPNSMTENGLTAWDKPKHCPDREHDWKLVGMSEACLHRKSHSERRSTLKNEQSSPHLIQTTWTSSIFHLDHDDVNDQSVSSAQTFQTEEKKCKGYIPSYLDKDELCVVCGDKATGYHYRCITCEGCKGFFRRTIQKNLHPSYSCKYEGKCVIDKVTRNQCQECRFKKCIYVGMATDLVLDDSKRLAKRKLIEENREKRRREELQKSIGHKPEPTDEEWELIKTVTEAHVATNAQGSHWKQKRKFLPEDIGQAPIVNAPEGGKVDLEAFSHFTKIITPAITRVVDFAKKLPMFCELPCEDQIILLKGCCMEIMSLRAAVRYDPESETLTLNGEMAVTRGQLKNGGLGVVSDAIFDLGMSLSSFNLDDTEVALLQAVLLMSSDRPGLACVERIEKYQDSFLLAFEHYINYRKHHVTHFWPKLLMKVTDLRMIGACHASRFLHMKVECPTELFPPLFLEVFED
Sequence of Tumor necrosis factor (Homo sapiens) (P01375 whole entry, looked up): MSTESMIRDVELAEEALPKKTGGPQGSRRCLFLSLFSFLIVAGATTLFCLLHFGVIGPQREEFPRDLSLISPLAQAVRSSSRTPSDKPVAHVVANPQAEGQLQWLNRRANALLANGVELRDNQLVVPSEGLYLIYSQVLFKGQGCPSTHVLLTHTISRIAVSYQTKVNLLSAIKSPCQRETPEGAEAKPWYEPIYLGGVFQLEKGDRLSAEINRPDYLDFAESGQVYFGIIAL
Sequence of Peroxisome proliferator-activated receptor gamma (Homo sapiens) (P37231 whole entry, looked up): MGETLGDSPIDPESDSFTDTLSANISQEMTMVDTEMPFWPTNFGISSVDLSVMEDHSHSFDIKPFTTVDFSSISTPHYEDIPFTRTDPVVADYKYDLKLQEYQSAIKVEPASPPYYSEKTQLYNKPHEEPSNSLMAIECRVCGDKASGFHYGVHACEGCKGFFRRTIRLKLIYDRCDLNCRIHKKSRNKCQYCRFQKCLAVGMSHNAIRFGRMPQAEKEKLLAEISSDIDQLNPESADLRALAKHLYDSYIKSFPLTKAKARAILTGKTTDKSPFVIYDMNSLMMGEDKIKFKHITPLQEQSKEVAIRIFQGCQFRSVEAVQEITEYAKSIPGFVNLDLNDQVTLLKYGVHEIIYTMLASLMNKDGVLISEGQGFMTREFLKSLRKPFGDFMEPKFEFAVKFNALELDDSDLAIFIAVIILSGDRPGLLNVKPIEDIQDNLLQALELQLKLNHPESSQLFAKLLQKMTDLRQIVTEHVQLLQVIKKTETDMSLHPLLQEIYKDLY
Sequence of Nuclear receptor ROR-gamma (Homo sapiens) (P51449 whole entry, looked up): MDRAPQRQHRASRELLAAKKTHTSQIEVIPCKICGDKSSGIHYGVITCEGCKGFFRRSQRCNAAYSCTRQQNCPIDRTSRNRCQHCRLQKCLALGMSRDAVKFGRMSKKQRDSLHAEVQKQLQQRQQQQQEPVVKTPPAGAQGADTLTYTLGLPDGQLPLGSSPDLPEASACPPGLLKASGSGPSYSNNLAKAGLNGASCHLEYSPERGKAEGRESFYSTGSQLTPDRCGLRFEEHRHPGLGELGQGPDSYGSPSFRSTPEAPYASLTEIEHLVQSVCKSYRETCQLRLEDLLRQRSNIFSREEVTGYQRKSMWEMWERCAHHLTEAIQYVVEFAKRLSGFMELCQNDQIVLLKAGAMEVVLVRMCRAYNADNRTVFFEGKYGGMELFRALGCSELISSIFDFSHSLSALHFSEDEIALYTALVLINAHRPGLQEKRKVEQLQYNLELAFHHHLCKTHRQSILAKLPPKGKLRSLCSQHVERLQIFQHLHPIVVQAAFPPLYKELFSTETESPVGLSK
Sequence of Estrogen receptor (Homo sapiens) (P03372 whole entry, looked up): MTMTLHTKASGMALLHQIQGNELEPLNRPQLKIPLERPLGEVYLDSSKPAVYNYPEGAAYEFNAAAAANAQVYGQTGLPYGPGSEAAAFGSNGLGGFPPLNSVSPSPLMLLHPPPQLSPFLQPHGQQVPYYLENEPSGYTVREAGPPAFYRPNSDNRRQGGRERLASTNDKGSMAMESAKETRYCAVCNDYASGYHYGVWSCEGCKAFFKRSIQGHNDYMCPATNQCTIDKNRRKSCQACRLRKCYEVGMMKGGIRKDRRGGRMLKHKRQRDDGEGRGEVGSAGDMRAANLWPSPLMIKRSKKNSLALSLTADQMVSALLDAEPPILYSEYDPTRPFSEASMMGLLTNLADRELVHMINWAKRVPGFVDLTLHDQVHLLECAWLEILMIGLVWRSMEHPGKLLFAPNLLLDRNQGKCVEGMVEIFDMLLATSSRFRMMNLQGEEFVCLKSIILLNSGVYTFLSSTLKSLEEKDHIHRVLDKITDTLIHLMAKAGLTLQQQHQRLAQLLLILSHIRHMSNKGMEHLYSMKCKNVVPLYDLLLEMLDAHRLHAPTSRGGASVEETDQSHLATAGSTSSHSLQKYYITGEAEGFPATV
Sequence of Glucocorticoid receptor (Homo sapiens) (P04150 whole entry, looked up): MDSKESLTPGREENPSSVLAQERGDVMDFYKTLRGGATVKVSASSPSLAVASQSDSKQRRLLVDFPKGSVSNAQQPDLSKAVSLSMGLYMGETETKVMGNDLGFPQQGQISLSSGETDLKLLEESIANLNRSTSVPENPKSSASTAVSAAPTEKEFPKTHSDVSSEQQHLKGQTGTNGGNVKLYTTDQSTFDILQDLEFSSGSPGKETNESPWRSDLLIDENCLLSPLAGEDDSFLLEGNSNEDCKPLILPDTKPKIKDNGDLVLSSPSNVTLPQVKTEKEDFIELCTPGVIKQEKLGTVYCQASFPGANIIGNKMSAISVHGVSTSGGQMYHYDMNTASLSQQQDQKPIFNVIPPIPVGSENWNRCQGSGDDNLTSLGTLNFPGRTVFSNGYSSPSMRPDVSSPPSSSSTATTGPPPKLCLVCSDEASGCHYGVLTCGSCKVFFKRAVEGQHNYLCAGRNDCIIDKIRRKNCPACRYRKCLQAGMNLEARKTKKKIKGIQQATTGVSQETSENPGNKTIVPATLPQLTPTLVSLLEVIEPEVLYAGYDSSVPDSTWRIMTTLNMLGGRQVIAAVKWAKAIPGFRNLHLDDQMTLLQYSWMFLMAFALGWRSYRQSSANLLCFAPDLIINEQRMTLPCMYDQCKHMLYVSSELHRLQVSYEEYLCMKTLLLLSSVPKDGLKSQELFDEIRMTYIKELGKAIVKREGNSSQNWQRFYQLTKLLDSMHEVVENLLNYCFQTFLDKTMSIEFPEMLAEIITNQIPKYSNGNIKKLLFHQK

Clc1nc(Cl)nc(Cl)n1
inactive: Potency [1] > 92 µM | Potency [2] > 92 µM | outcome [3] | outcome [4] | Potency [5] | Potency [6] | Potency [7] | Potency [8] | Potency [9] | Potency [10] | Potency [11] | activation [12] 2.08% and -5.01% | Potency [13] | outcome [14] | outcome [16] | activation [17] -4.73% and -1.27% | outcome [18] | Potency [19] | Potency [20]
5.45% and -4.64%: max response [15]

ClC(Cl)=C(Cl)C(Cl)=C(Cl)Cl
-9.28% and -8.5%: max response [15]
inactive: Potency [1] > 92 µM | Potency [2] > 92 µM | outcome [3] | outcome [4] | Potency [6] | Potency [7] | Potency [11] | activation [12] -16.2% | Potency [13] | outcome [14] | outcome [16] | outcome [18] | Potency [19] | Potency [20]

Oc1ccc(Cl)cc1Cl
inactive: Potency [1] > 92 µM | Potency [2] > 92 µM | outcome [3] | outcome [4] | Potency [5] | Potency [7] | Potency [8] | Potency [9] | Potency [10] | Potency [11] | activation [12] -5.35% and -2.01% | Potency [13] | outcome [14] | outcome [16] | activation [17] 1.07% and -2.53% | outcome [18] | Potency [19] | Potency [20]
1.97%: max response [15]

CCC[CH2][Sn]([Cl])([Cl])[Cl]
-13.2% and -14.8%: max response [15]
inactive: Potency [1] > 92 µM | Potency [2] > 92 µM | outcome [3] | outcome [4] | Potency [5] | Potency [6] | Potency [7] | Potency [8] | Potency [9] | Potency [10] | Potency [11] | activation [12] -4.16% and -3.24% | Potency [13] | outcome [14] | outcome [16] | activation [17] 0.255% and 3.17% | outcome [18] | Potency [19] | Potency [20]

CO[C@@H](C)[C@](O)(C(=O)OCC1=CCN2CC[C@@H](O)[C@H]12)C(C)C
inactive: outcome [3]

C=CC1CC=CCC1 (configuration not stated)
0.848% and 1.74%: max response [15]
inactive: Potency [1] > 92 µM | Potency [2] > 92 µM | outcome [3] | outcome [4] | Potency [5] | Potency [6] | Potency [7] | Potency [8] | Potency [9] | Potency [11] | activation [12] -1.79% and -4.91% | Potency [13] | outcome [14] | outcome [16] | activation [17] -3.44% | outcome [18]

CN(C)[C@@H]1C(=O)C(C(N)=O)=C(O)[C@]2(O)C(=O)C3=C(O)c4c(O)ccc(Cl)c4[C@](C)(O)[C@H]3C[C@@H]12
inactive: outcome [3]

CCOc1ccc(N)cc1
inactive: Potency [1] > 92 µM | Potency [2] > 92 µM | outcome [4] | Potency [5] | Potency [6] | Potency [7] | Potency [8] | Potency [9] | Potency [10] | Potency [11] | activation [12] 2.46% | Potency [13] | outcome [16] | activation [17] 1.96% | outcome [18] | Potency [19] | Potency [20]
-1.09%: max response [15]

O=[N+]([O-])c1cccc2ccccc12
inactive: Potency [1] > 92 µM | Potency [2] > 92 µM | outcome [3] | outcome [4] | Potency [5] | Potency [6] | Potency [7] | Potency [8] | Potency [9] | Potency [10] | Potency [11] | outcome [14] | outcome [16] | activation [17] -1.88% and -1.02% | outcome [18] | Potency [19]
-3.41% and -2.17%: max response [15]

Nc1ccc(Br)cc1
1.14%: max response [15]
inactive: Potency [1] > 92 µM | Potency [2] > 92 µM | outcome [3] | outcome [4] | Potency [5] | Potency [6] | Potency [7] | Potency [8] | Potency [9] | Potency [10] | Potency [11] | activation [12] -2.07% | Potency [13] | outcome [16] | activation [17] -1.91% | outcome [18] | Potency [19] | Potency [20]
